According to PubChem BioAssay AID743330 (NMMLSC, 2014):
Calls of active or inactive are those of the source. No rule for the calls is given here.

Test system: Cdc42 mutant
Experiment: fluorescent GTP concentration effect on GTPase potency – biochemical, four GTPases, bead flow cytometry, mechanism study, profiling panel (AID 743330)
Conditions: bead-based flow cytometry, fluorescent GTP binding to GTPases

Row | SMILES | EC50
1 | CC1(C)Cc2c(sc(NC(=S)NC(=O)c3ccc(F)cc3)c2C(=O)O)CO1 | 54 nM (active)
2 | CCC1(C)Cc2c(sc(NC(=S)NC(=O)c3ccccc3)c2C(=O)O)CO1 (configuration not stated) | 4 nM (active)
